Data as given in the antibiotic and cytotoxicity screens of Wong et al. (2023).
In all, about 39,000 compounds went through this assay and about 1,500 (3.8%) were called active. This excerpt belongs to a sample that is enriched for actives.

Tested on: HSkMC (human skeletal muscle cells)
Test: cytotoxicity call (relative viability < 0.9)
Settings: 10 µM

Structure (SMILES) | cytotoxicity call
C=C1CC2C(CCC3(C)C(=O)CCC23)C2(C)C=CC(=O)C=C12 (stereo unspecified) | inactive
O=C1[O][Pt]2([NH][C@@H]3CCCC[C@H]3[NH]2)[O]C1=O | active
CCCCCCCCCCCCCCCC[N+](C)(C)C.[Br-] | active
CCOC(=O)c1c(CN2CCN(Cc3ccccc3)CC2)n(Cc2ccccc2)c2cc(Br)c(O)cc12 | active
OCC1CCCN2CCCCC12 (stereo unspecified) | inactive
Cc1cc(OC(=O)N(C)C)cc(=O)n1C | inactive
CN1C(=O)NC(=O)/C(=C\C=C\c2ccco2)C1=O | inactive
COc1ccc(O)c(C(C)(C)C)c1 | inactive
CC(C)(C)NCC(O)c1ccccc1Cl.Cl (stereo unspecified) | inactive
O=C(O)CC[C@@H](CP(=O)(O)O)C(=O)O | inactive
N#CN1CCCC1 | inactive
CC(=O)OC1C(=O)C2(C)C(O)CC3OCC3(OC(C)=O)C2C(OC(=O)c2ccccc2)C2(O)CC(O)C(C)=C1C2(C)C (stereo unspecified) | inactive
O=c1cccc2n1C[C@@H]1C[C@H]2CN(CCO)C1 | inactive
Oc1cc(Cl)ccc1Oc1ccc(Cl)cc1Cl [listing 1 of 2 here] | inactive
Nc1ccccc1-c1ccccc1 | inactive
CC1OC(OC2C=C3CCC4C(CCC5(C)C(c6ccc(=O)oc6)CCC45O)C3(C)CC2)C(O)C(O)C1O (stereo unspecified) | active
O=c1[nH]c2cc(N3CCNCC3)ccc2o1 | inactive
CC(=O)CC1CCCCN1.Cl (stereo unspecified) | inactive
Cc1nnc(N2CCC[C@]3(CNCCO3)C2)o1 | inactive
C[C@H](CO)N1C[C@H](C)[C@@H](CN(C)C(=O)Oc2cccc3ccccc23)OCc2cn(nn2)CCCC1=O | inactive
CC(=O)O[C@H]1C[C@@H]2CC[C@@H]3[C@H](CC[C@@]4(C)[C@H]3C[C@H]([N+]3(C)CCCCC3)[C@@H]4OC(C)=O)[C@@]2(C)C[C@@H]1[N+]1(C)CCCCC1 | inactive
O=C1[O][SbH]23[O]C(=O)C([O]2)C2[O][SbH]4([O]C(=O)C([O]4)C1[O]3)[O]C2=O | inactive

Structure (SMILES) | cytotoxicity call
CCC1CN2CCc3cc(OC)c(OC)cc3C2CC1CC1NCCc2cc(OC)c(OC)cc21.Cl.Cl (stereo unspecified) | inactive
CC(CO)NC(=O)C1C=C2c3cccc4[nH]cc(c34)CC2N(C)C1.O=C(O)C=CC(=O)O (stereo unspecified) | inactive
O=C([O-])Cc1ccccc1.[Na+] | inactive
COc1cccc2c1C(=O)c1c(O)c3c(c(O)c1C2=O)C[C@@](O)(C(=O)CO)C[C@@H]3O[C@H]1C[C@H](N2CCO[C@H](OC)C2)[C@H](O)[C@H](C)O1 | active
CN1CCN(C(=O)CN=[N+]=[N-])CC1 | inactive
Cc1ncc(CNC(=O)N(CCCl)N=O)c(N)n1.Cl | inactive
O=c1cccc2n1C[C@@H]1C[C@H]2CN(C[C@H](O)/C=N/n2cnnc2)C1 | inactive
NC(=O)c1cn([C@H]2O[C@@H](CO)[C@H](O)[C@@H]2O)c2ncnc(N)c12 | active
CCCCOC(=O)C1=CC(=O)CC(C)(C)O1 | inactive
CO[C@@H]1C=C[C@@H]2[C@H]1N2CCCO (stereo partly specified) | inactive
CC(=O)NCCSS(C)(=O)=O.CN(C)c1ccc2c(-c3ccccc3C(=O)O)c3ccc(N(C)C)cc3[o+]c2c1 | inactive
Cl.Oc1noc2c1CCNC2 | inactive
O=C(O)CNCP(=O)(O)O | inactive
C[C@@H]1CN([C@@H](C)CO)C(=O)c2c(c3ccccc3n2C)-c2ccccc2CO[C@@H]1CN(C)C(=O)Oc1ccccc1 | inactive
CNC(=O)[C@H]1Cn2ccnc2C2(CCNCC2)O1 | inactive
N[C@@H](c1ccccc1)[C@H](O)c1ccccc1 | inactive
CC(C)n1cnnc1CCN | inactive
NCC(=O)c1ccccc1 | inactive
Cc1ccc(C2(CN)CCCCC2)cc1 | inactive
COc1ccc(OC)c(C(O)C(C)N)c1.Cl (stereo unspecified) | inactive
Oc1cc(Cl)ccc1Oc1ccc(Cl)cc1Cl [listing 2 of 2 here] | active
COC(=O)[C@]1(Cc2ccccc2N=[N+]=[N-])N=C(c2ccc(OCCCO)cc2)O[C@@H]1c1ccccc1N=[N+]=[N-] | active

Structure (SMILES) | cytotoxicity call
Cc1ccc2c(CCN)c(C)n(C)c2c1 | inactive
[O-][n+]1ccccc1[S][Zn][S]c1cccc[n+]1[O-] | active
Cc1nc([N+](=O)[O-])c(N2CCNCC2)[nH]1 | inactive
CN(C)C(=O)Oc1ccc[n+](C)c1.[Br-] | inactive
COC(=O)[C@H]1O[C@@H]2C[C@H]3O[C@@H](n4cnc5c(N)ncnc54)[C@H](OC)[C@H]3O[C@@]2(O)[C@@H](O)[C@@H]1O | inactive
NCc1[nH]nc2cc(F)ccc12 | inactive
CC1CC(C)C(=O)C(C(O)CC2CC(=O)NC(=O)C2)C1 (stereo unspecified) | inactive
C=CCN1C[C@H]2CN(C(C)C)C[C@H]2C1=O | inactive
c1ccc(CN2CCNCC2)nc1 | inactive
C(=N/C12CN3CN(CN(C3)C1)C2)/c1cccnc1 | inactive
NCC1(c2c(F)cc(F)cc2F)CC1 | inactive
CCC(N)C(O)c1ccc(O)c(O)c1.Cl (stereo unspecified) | inactive
O=C(O)C=CCO | inactive
COc1ccc(OC(=O)N(C)C[C@H]2OCc3ccccc3-c3c(n(C)c4ccccc34)C(=O)N([C@H](C)CO)C[C@@H]2C)cc1 | inactive
CC(C)CCC[C@]1(C)C=Cc2c(O)c3c(c(CCC(C)C)c2O1)O[C@]12[C@H](C[C@@H]4C[C@H]1C(C)(C)O[C@]2(CC[C@@H](C)C(=O)O)[C@@H]4O)C3=O | inactive
CC(C)=CCCC1(C)C=Cc2c(O)c3c(c(CC=C(C)C)c2O1)OC12C(=CC4CC1C(C)(C)OC2(CC=C(C)C(=O)O)C4O)C3=O (stereo unspecified) | active
CC(=O)OC1C2CCC3C(C)(O)C4CC(O)C(C)(C)C4(O)C(O)CC13CC2(C)O (stereo unspecified) | inactive
CC(=CCn1c[n+](C)c2c(N)ncnc21)CCC1(C)C(C)CCC2(C)C(C)=CCCC21.[Cl-] (stereo unspecified) | inactive
O=C(Cc1ccccc1)c1ccccc1 | inactive
CCCCCCCCCCCCCC(=O)O[C@@H]1[C@@H](C)[C@@]2(O)[C@@H](C=C(CO)C[C@]3(O)C(=O)C(C)=C[C@@H]23)[C@@H]2C(C)(C)[C@]12OC(C)=O | active
c1ccc(-c2ccncc2)cc1 | inactive
CC1OC(OC2CCC3(C=O)C4CCC5(C)C(C6=CC(=O)OC6)CCC5(O)C4CCC3(O)C2)C(O)C(O)C1O (stereo unspecified) | active
